Test results from PubChem BioAssay (NCI).
About 83,000 compounds went through this panel and 20% of them were active in at least one assay; those are over-represented in the sample as a whole.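 Step 1: grow cells in 96-well plates. Step 2: add test compound at a single concentration. Step 3: incubate 48 h. Step 4: record percent growth.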 Values without a mark were called inactive. Active and inactive are the calls of the source. Rule for the calls: active = growth percent below 10; inactive = the rest.

Tests used:
Experiment in all cases: NCI-60 one-dose screen, 48 h (100 = growth as untreated, 0 = no growth, -100 = all killed)
Details in all cases: 10 µM unless noted
NCI-H23 lung = system: NCI-H23 lung
NCI-H226 lung = system: NCI-H226 lung
NCI-H322M lung = system: NCI-H322M lung
HOP-62 NSCLC = system: HOP-62 NSCLC
NCI-H460 lung = system: NCI-H460 lung
HOP-92 NSCLC = system: HOP-92 NSCLC
NCI-H522 lung = system: NCI-H522 lung
A549/ATCC NSCLC = system: A549/ATCC NSCLC
786-0 renal = system: 786-0 renal
COLO 205 colon = system: COLO 205 colon

Compound | growth (NCI-H23 lung) [%] | growth (NCI-H226 lung) | growth (NCI-H322M lung) [%] | growth (HOP-62 NSCLC) | growth (NCI-H460 lung) | growth (HOP-92 NSCLC) | growth (NCI-H522 lung) | growth (A549/ATCC NSCLC) [%] | growth (786-0 renal) | growth (COLO 205 colon)
CCOC(=O)/C(F)=C/C1CC1CCc1cccc(C(F)(F)F)c1 (stereo not given) | 101 | 102% | 106 | 98.3% | 111% | 116% | 100% | 107 | 103% | 103%
CCOC(=O)C1=C(C)N=C2Sc3ccccc3N2C1c1ccccc1 (stereo not given) | 85.2 | 89.2% | 86.8 | 101% | 91.2% | 75.4% | 73.9% | 82.9 | 87.7% | 96%
O=C1c2c(c3c4cc(Br)ccc4[nH]c3c3ccc4ccccc4c23)C(=O)N1CCN1CCNCC1 | 77.1 | 87.6% | 95.6 | 60.9% | 36.5% | 82.5% | 74.3% | 54.4 | 76.5% | 86.5%
Clc1ccc(-c2csc(Nc3cccc(Nc4csc(-c5ccc(Cl)cc5)n4)c3)n2)cc1 | 72.3 | 74.6% | 68.9 | 85.3% | 79.1% | 75.9% | 45.6% | 88.5 | 104% | 94.2%
COC(=O)Nc1ccc(-c2nc(-c3cccc(O)c3)c(-c3ccnc(Br)c3)[nH]2)cc1 | 67.2 | 63.8% | 68.4 | 64.7% | 26.8% | 51.5% | 56% | 62.2 | 34.6% | 95.4%
O=C1Nc2ccc(Br)cc2/C1=N\c1nnc(-c2ccc(Cl)cc2)o1 | 79.8 | 80.3% | 94.2 | 66% | 46.3% | 79.7% | 59.8% | 54 | 91.4% | 83.3%
Clc1ccc(-c2nc3ccc(/C(=N\N=C\c4ccccc4)c4ccccc4)cc3[nH]2)cc1 | 95 | 82.4% | 92.4 | 111% | 92.5% | 96.3% | 76.4% | 81 | 84.3% | 73.1%
Oc1ccc(CSc2nnc(-c3ccc(Cl)cc3)o2)c2cccnc12 | 27.6 | 60.2% | 26.1 | 21.5% | 5.72% (active) | 21.8% | 32% | 19.6 | 27.9% | 97.4%
CN1CCN(c2ccc3c(C(N)=O)c(NC(=O)c4ccc(C(C)(C)C)cc4)sc3c2)CC1 | 79.7 | 104% | 94.7 | 86.6% | 53.8% | 79% | 103% | 76.2 | 71.2% | 70.1%
IP(CCCSc1n(Cc2ccc3ccccc3c2)c(-c2ccccc2)c(-c2ccccc2)[n+]1Cc1ccc2ccccc2c1)(c1ccccc1)(c1ccccc1)c1ccccc1 | 26.3 | 78.8% | 63.5 | 31.2% | 22.8% | -1.48% (active) | 8.1% (active) | 26.7 | 87.2% | -9.45% (active)
COC(=O)c1c(C(=O)OC)c2n(CC(=O)Nc3cccc4cccnc34)c3ccccc3n2c1C(=O)c1ccc(C)cc1 | 94.1 | 88% | 99 | 96% | 103% | 89.7% | 80.5% | 91.2 | 101% | 114%
COc1ccccc1/C=C/C=N/NC1=NC2C(S1)N(C)C(=O)N2c1ccccc1 (stereo not given) | 30.1 | 45.5% | 38.1 | 46% | 2.27% (active) | 38.9% | 13.1% | 22.5 | 16.8% | -4.6% (active)
COc1ccc(CCN2C(=O)CSC2=S)cc1OC | 98.9 | 100% | 101 | 105% | 102% | 68.7% | 55.1% | 97.2 | 94.9% | 117%
C#C[C@]1(O)CC[C@H]2[C@@H]3CC=C4c5sc(Nc6cccc(Cl)n6)nc5CC[C@]4(C)[C@H]3CC[C@@]21C | 16.1 | 19.8% | 44.5 | -8.39% (active) | -2.3% (active) | -5.56% (active) | -17.7% (active) | 18.5 | -54.8% (active) | 34.5%
COc1cc(-c2noc(C[C@@H](NC(=O)OCc3ccccc3)C(C)C)n2)cc(OC)c1OC | 96.9 | 101% | 92.3 | 94.4% | 102% | 88.3% | 92.1% | 100 | 101% | 117%
c1cncc(-c2cn3nc(-c4c[nH]c5ccccc45)sc3n2)c1 | 49.9 | -48.5% (active) | 72.2 | 66% | 25.4% | 33.8% | 2.85% (active) | 57.8 | 22.5% | 44.4%
NC(N)=NS(=O)(=O)c1ccc(N=NC2C(=O)NN(c3ccccc3)C2=O)cc1 (stereo not given) | 93.5 | 85.6% | 101 | 110% | 101% | 68.9% | 104% | 104 | 100% | 113%
Cc1ccc(/C=C/CC(=O)Nc2ccc(C(=O)Nc3ccc(F)cc3N)cc2)cn1 | 68.6 | 68.6% | 74.4 | 59.1% | 72.1% | 22.6% | 30.4% | 69.2 | 75.6% | 49.4%
C/C(=N\NC(=S)Nc1ccc(Br)cc1)c1cc2ccccc2oc1=O | 34.1 | -17.8% (active) | 37.4 | 30.5% | 3.8% (active) | 29.1% | -14.4% (active) | 27.3 | 5.25% (active) | 71.1%
COc1ccc(CN2C(=O)/C(=C/c3nc(CO)cs3)SC2=S)cc1 | 92.6 | 101% | 97.5 | 104% | 100% | 63.4% | 35.6% | 95.7 | 51.2% | 118%
CCCCCc1ccc(S(=O)(=O)N(C(C)=O)c2cccc(-c3csc(N(CCN4CCN(C)CC4)C(C)=O)n3)c2)cc1 | 48.9 | 85.3% | 61.1 | 83.5% | -21.4% (active) | 34% | 69.8% | 39.5 | 6.89% (active) | -61% (active)
COc1cc(C(=O)C[n+]2ccc3ccccc3c2)cc(OC)c1OC | 96.6 | 95.9% | 98.3 | 97.3% | 101% | 80% | 92.9% | 105 | 102% | 103%
